# Sampled rows, rich in hits. Any-hit rate of the full collection: about 19%.
# TDP1 cell CPT = DT40-hTDP1 cell growth loss with CPT. Potency, µM (doses to about 46.2 µM), most hits filed as inhibitors. actives 12% (n = 420,000). chicken DT40 Tdp1-/-;hTDP1 cells + 20 nM CPT, ATP luminescence, 48 h. AID 686979; further: nearly all actives have a fitted effect of over 55% in size
#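 Chicken DT40 Tdp1-/- cells stably complemented with human TDP1 were seeded at 400 cells/well in medium containing 20 nM camptothecin, exposed to pin-transferred compounds, and grown at 37 °C for at least 48 hr. Viability was read as ATP luminescence.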
# TDP1 cell noCPT = qHTS for Inhibitors of human tyrosyl-DNA phosphodiesterase 1 (TDP1): qHTS in cells in absence of CPT. DT40 Tdp1-/- hTDP1 cells, no CPT, ATP luminescence, 48 h. Potency, µM (top dose mostly 46.2 µM), most hits filed as inhibitors. actives 15% (n = 420,000); further: nearly all actives have a fitted effect of over 55% in size
#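 Compound effects on proliferation are scored in DT40 Tdp1-/-;hTDP1 cells in the absence of CPT. ATP levels (CellTiter-Glo luminescence) are recorded after a ≥48 hr, 37 °C incubation.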
# SW480 rerep = induces DNA re-replication in SW480 colon adenocarcinoma cells; SW480 DNA re-replication, Hoechst DNA content imaging, 48 h; Potency, µM (top dose mostly 46.1 µM), most hits filed as activators; actives 1.8% (n = 340,000); further: nearly all actives have a fitted effect of over 55% in size
#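 DNA re-replication was detected as more nuclei of elevated Hoechst intensity after 48 hr exposure to compound (23 nL pinned per well of 250 cells).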
# IL1B secr inh = inhibitors of inflammasome signaling (IL-1 beta secretion). THP-1 LPS/ATP IL-1B secretion, AlphaLISA, 16 h; active compounds read low. activity change, % at 57.5 µM. actives 4.7% (n = 360,000); in the data active means activity change below about -50%; inconclusive means mostly about -30% to -49%
#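 Secreted IL-1B measured by AlphaLISA bead assay after 16 h compound exposure of THP-1 cells; compounds (final up to 57.5 uM) added 1 h before LPS (250 ng/mL) and ATP (1.25 mM) stimulation; lower signal means less secretion.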
# MCF10A rerep = inducers of DNA re-replication in MCF 10A breast cells. MCF 10A DNA re-replication, Hoechst nuclear intensity, 48 h. actives 2.9% (n = 350,000). Potency, µM (top dose mostly 46.1 µM), actives largely listed as activators; further: nearly all actives have a fitted effect of over 50% in size
# BCR signal inh = blocks chronic active B-cell receptor signaling; ABC-DLBCL IkBa-CBG/CBR reporter, luminescence ratio, 4 h; Potency, µM (doses to about 46.1 µM), actives largely listed as inhibitors; actives 0.05% (n = 340,000); AID 493014; active means well fitted inhibition curve with a large enough effect in the signal ratio, with a control signal flat, not every such curve was filed as active; inconclusive means small, poorly fitted or top-dose-only effect, or effect the other way, or a change in a side signal; the % refers to the signal ratio
#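 Concentration-response series (up to 46 uM) were applied to TMD8 dual-reporter cells for 4 h at 37C with doxycycline. Green/red ratio, after filter-overlap correction, defined %Activity; red signal alone was normalised to basal cells and zero luminescence.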
# Numbers stand for hits; - = inactive; ? = inconclusive; . = not tested or not shown; ! = not active in a repeat; [ ] = dose if it differs, or a comment. Unless noted, the call rests on the fitted dose curve; in most records, active means well fitted curve in the direction sought with a large enough effect; inconclusive means small, poorly fitted or top-dose-only effect, or another doubt; inactive means no such curve, though single readings can be large; an effect the other way counts as inactive or inconclusive.
SMILES,TDP1 cell CPT,TDP1 cell noCPT,SW480 rerep,IL1B secr inh,MCF10A rerep,BCR signal inh
Cc1[nH]c(=O)[nH]c(=O)c1S(=O)(=O)Nc1cccc(C(F)(F)F)c1,-,-,-,-,-,-
CC(C)CC(NC(=O)c1cccs1)c1nnc(SCc2ccc(Cl)c(Cl)c2)n1C (stereo unspecified),?,?,-,?,18µM,?
COc1cc2oc(-c3ccc(O)cc3)cc(=O)c2c(O)c1OC,-,18µM,-,-,-,-
COc1ccc2[nH]c(=O)c(CN(c3ccccc3OC)S(=O)(=O)c3ccccc3)cc2c1,16µM,15µM,-,-,?,?
CCOC(=O)C1=C(C)N(c2ccc(OC)cc2)C(=O)/C1=C\c1ccc(O)c(OCC)c1,23µM,?,-,-,?,-
O=C(c1cccc([N+](=O)[O-])c1)N1CCN(c2cccc(Cl)c2)CC1,18µM,18µM,?,-,16µM,-
CC(=O)c1ccc(OCCCC(=O)Nc2ccc(S(=O)(=O)N3CCOCC3)cc2)cc1,?,?,-,-,-,-
CSc1ncc2c(n1)-c1ccccc1N(Cc1ccccc1C)S2(=O)=O,?,-,.,.,.,.
CCCCn1c(NC(=O)c2ccccc2)c(C#N)c2nc3ccccc3nc21,26µM,18µM,-,-,-,-
COC(=O)C1CCN(C(=O)c2ccc(OC)c(S(=O)(=O)N3CCCc4ccccc43)c2)CC1,?,?,-,-,-,-
COc1cc(NC(=O)COc2ccc(-n3ccnc3)cc2)cc(OC)c1,?,?,-,-106,-,-
CC(=O)Nc1ccc(S(=O)(=O)c2cc(O)ccc2O)cc1,-,-,?,-,-,?
Cc1ccc(C(=O)NCCc2cc3ccc(C)c(C)c3[nH]c2=O)cc1[N+](=O)[O-],10µM,?,?,-,-,-
COc1ccc2cc3cc(C(=O)NCCCN4CCC(C)CC4)oc3nc2c1,?,2.6µM,?,-83,-,?
Cc1ccc(NC(=O)c2ncn(CCCN3CCN(Cc4cccc5ccccc45)CC3)n2)cc1C,21µM,13µM,-,-52,?,.
CCCCCCNC(=O)Nc1ccccc1,-,-,-,-,-,-
Cc1ccn2c(NCc3ccccc3)c(-c3cccc(SC4CCCCC4)c3)nc2c1,23µM,?,-,-79!,21µM,?
CN1CCN(S(=O)(=O)c2ccc(NC(=O)Nc3cccc(Cl)c3)cc2)CC1,?,?,-,-,-,-
COc1ccc(C(=O)O)cc1S(=O)(=O)N1CCSCC1,-,-,-,-,-,-
Cc1nn(CCC(=O)N2CCN(S(=O)(=O)c3ccccc3)CC2)c(C)c1C,-,-,-,-,-,-
NS(=O)(=O)c1ccc(CNS(=O)(=O)c2cccc3nonc23)cc1,-,-,-,-,?,-
O=C(CCN1C(=O)c2ccccc2S1(=O)=O)N1CCN(c2cccc(Cl)c2)CC1,?,16µM,-,-,-,-
Cc1cccc(/C=N/NC(=O)c2ccncc2)n1,-,-,?,-,-,-
Cc1ccc(CNC(=O)CSC2=Nc3ccccc3N=C(c3ccc(F)cc3)C2)cc1,-,-,.,.,.,.
O=C(NNC(=S)Nc1ccccc1C(F)(F)F)C1CC1,-,-,-,-,-,-
SMILES,TDP1 cell CPT,TDP1 cell noCPT,SW480 rerep,IL1B secr inh,MCF10A rerep,BCR signal inh
COc1ccc(OCC(=O)OCC(=O)NC2CCCCC2C)cc1 (stereo unspecified),-,-,-,-,-,-
CC(C)Nc1nc(Oc2ccc(Cl)cc2)cc(C(F)(F)F)n1,-,-,-,-,23µM,-
Cc1ccccc1NC(=O)c1nc(S(C)(=O)=O)ncc1N(Cc1ccco1)Cc1sccc1C,16µM,21µM,.,.,.,.
Cn1c(N)c(C(=O)COC(=O)c2cccc(S(=O)(=O)NCc3ccccc3)c2)c(=O)n(C)c1=O,?,?,-,-,-,-
N#Cc1c(N)n(-c2ccc(O)cc2)c2nc3ccccc3nc12,?,-,-,-,?,-
CC1(C(=O)Nc2nnc(SCc3ccccc3)s2)Cc2ccccc2C(=O)O1 (stereo unspecified),?,?,-,-,-,?
CCOC(=O)c1c(NC(=O)c2cc(=O)c3c(C)cc(C)cc3o2)sc2c1CCC2,-,-,.,.,.,.
CCN(CC)CCn1c2c(c(SCC(=O)Nc3cc(C)cc(C)c3)nc1=O)CCC2,-,-,?,-,-,-
O=C(CSc1nnc(CNC(=O)c2cccs2)o1)Nc1cccc(Cl)c1,-,-,-,-,-,-
COc1ccc(C(=O)Nc2ccccc2N2CCOCC2)cc1[N+](=O)[O-],-,?,-,-,-,-
O=C(Nc1cccc(C(=O)OCc2cc(=O)n3ccsc3n2)c1)c1ccc(F)cc1,-,-,.,.,.,.
COc1cc(Cl)cc(/C=C/c2ccc3ccccc3n2)c1OC(C)=O,?,?,?,-102,?,?
c1ccc2c(c1)ncn2-c1ncnc2sc3c(c12)CCCC3,-,-,-,-,-,-
CCCCn1c(SCc2nc3ccccc3s2)nc2cc(S(N)(=O)=O)ccc21,16µM,16µM,?,?,-,-
O=C(O)c1ccc(N/N=C/c2ccc(-c3ccc(Br)cc3)o2)cc1,?,?,20.6µM,-,?,?
CC(C)(C)c1ccc(-c2nc(NC(=O)CSc3ncnc4sc5c(c34)CCCC5)ns2)cc1,?,4.11µM,.,.,.,.
O=S1(=O)CCC(NC(=S)SCCOc2ccccc2)C1 (stereo unspecified),8.2µM,10µM,-[1.84 µM],?,-,-
CCCN1C(=O)C(=O)c2cc(C)ccc21,2.1µM,3.3µM,6.5µM,-,-,-
O=C(C1=COCCO1)N1CCN(c2nc3ccc([N+](=O)[O-])cc3s2)CC1,9.2µM,5.2µM,-,-,-,-
CCOc1ccc(CNC(=O)c2sc3ncnc(N(C)C4CCCCC4)c3c2C)cc1,16.4µM,?,.,.,.,-

# Screening results from PubChem.
